The entries come from a sample that favours hits as a whole.
RE007 growth inh – less growth of the S. pombe RE007 Vpr strain | AID 651644 | S. pombe RE007 Vpr strain, BacTiter-Glo ATP luminescence, 24 h | actives 0.21% (n = 360,000) | Potency, µM (doses to about 92.2 µM), without a hit: top-dose activity change, negative = less growth, actives largely listed as inhibitors; active = well fitted falling curve with a large enough effect; inconclusive = small, poorly fitted or top-dose-only effect; inactive = no such curve, though single readings can be large or run the other way; also: potency is read from the fitted curve at half-maximal effect; % is scaled to controls: 0 for no effect and ±100 for the full control effect; nearly all actives have a fitted effect of over 50% in size
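Fission yeast strain RE007, carrying one chromosomally integrated HIV-1 vpr copy, was seeded at OD 0.01 in PMG+AL medium with 23 nL pinned compound. After 24 h at 30 °C and 99% humidity, viability was read by BacTiter-Glo luminescence.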
Shiga inhibitor – blocks Shiga toxin action in Vero cells; actives 9.2% (n = 290,000); Vero cells, Shiga toxin protein synthesis inhibition reporter; inhibition, % at 38.7 µM; in the data active = inhibition mostly above about 28%, no sharp cut-off; inactive = mostly below about 43%; also: 0% is about no effect
Tb PYK inh – blocks Trypanosoma brucei pyruvate kinase | Q57TT1 | TbPYK enzyme, Kinase-Glo Plus ATP luminescence, 45 min | Potency, µM (titrated, usually from 76.8 µM), inactives show at the top dose activity, negative = inhibition, usual class: inhibitors | actives 0.12% (n = 410,000); also: potency is read from the fitted curve at half-maximal effect; % is scaled to controls: 0 for no effect and ±100 for the full control effect; nearly all actives have a fitted effect of over 50% in size
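T. brucei PYK with substrate was exposed to pin-transferred compounds across a concentration series, then started with 130 uM ADP (final). After 45 min at room temperature, Kinase-Glo Plus luminescence was read, normalized and curve-fitted.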
CHX counter – counter-screen for Shiga toxin inhibitors: cycloheximide protein synthesis inhibition; cell reporter, cycloheximide protein synthesis inhibition counterscreen; max response, %; actives 12% (n = 300,000); AID 2314; in the data active = max response mostly above about 13%, no sharp cut-off; inactive = mostly below about 14%; also: read at 38.3 µM for the half of the compounds with a filed dose; 0% is about no effect
LmPK inh – LmPK (Leishmania mexicana) enzyme inhibition. Q27686. Potency, µM (titrated, usually from 57.5 µM), without a hit: top-dose activity change, negative = inhibition, usual class: inhibitors. actives 0.37% (n = 290,000). purified LmPK, Kinase-Glo ATP luminescence, 1 h; also: potency is read from the fitted curve at half-maximal effect; % is scaled to controls: 0 for no effect and ±100 for the full control effect
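Pyruvate kinase activity monitored as ATP production (luciferase luminescence). Conditions: 0.1 nM enzyme, 0.5 mM PEP, 0.1 mM ADP, 1 h, RT; normalized against uninhibited and no-enzyme wells.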
Giardia FBPA inh – Giardia lamblia aldolase inhibition. A8B2U2. purified Giardia FBPA. AID 2451. Potency, µM (top dose mostly 59.6 µM), without a hit: top-dose activity, negative = inhibition, usual class: inhibitors. actives 0.71% (n = 290,000); also: potency is read from the fitted curve at half-maximal effect; % is scaled to controls: 0 for no effect and ±100 for the full control effect; nearly all actives have a fitted effect of over 55% in size
Target sequence (A8B2U2 whole entry, looked up): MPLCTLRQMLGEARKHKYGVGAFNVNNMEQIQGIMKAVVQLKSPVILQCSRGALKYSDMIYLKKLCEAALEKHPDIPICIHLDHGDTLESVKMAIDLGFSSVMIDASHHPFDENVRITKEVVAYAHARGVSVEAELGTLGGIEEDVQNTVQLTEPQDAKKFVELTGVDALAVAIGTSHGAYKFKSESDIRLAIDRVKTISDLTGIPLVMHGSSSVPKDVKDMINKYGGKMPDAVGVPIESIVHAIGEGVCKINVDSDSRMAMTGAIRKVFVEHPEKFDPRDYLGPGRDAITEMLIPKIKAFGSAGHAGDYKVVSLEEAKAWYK
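40 nM FBPA preincubated 10 min at RT with compound (up to 57.5 uM final), then substrate plus GAPDH/TPI/NAD/arsenate coupling and diaphorase/resazurin added. Fluorescence read after 20 min at RT, 525/598 nm.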
* hit, by the source's call; u = inconclusive; x = not tested or not shown; + = active, no number; [ ] = another dose, or the depositor's remark. Unless noted, calls follow the shape of the dose curve; as a rule, active = well fitted curve in the direction sought with a large enough effect; inconclusive = small, poorly fitted or top-dose-only effect, or another doubt; inactive = no such curve, though single readings can be large; an effect the other way counts as inactive or inconclusive.

SMILES	RE007 growth inh	Shiga inhibitor	Tb PYK inh	CHX counter	LmPK inh	Giardia FBPA inh
CC(=O)Nc1ccc(/C=C2\Sc3ccccc3C2=O)cc1	5.8%	25.5	-4.5%	4.7	-0.7%	2.0%
COC(=O)c1ccc(-n2c(/C=C\c3cccc(Br)c3)nc3ccccc3c2=O)cc1	x	x	-4.1%	x	x	x
O=C(Nc1ccc2c(c1)OCO2)c1cc2nc(C3CC3)cc(C(F)(F)F)n2n1	11.6%	11.5	-0.4%	12.4*	-0.4%	-12.0%
CCCCNC(=O)C1CCN(Cc2ccc(OCc3ccccc3)c(OC)c2)CC1	1.9%	44.1*	6.8%	41.7*	-7.6%	-21.3%
COc1cc(CNc2ccccc2SC)ccc1O	-4.6%	69.7*	-26.1%	25.2	-0.3%	-24.6%
CCN1C(=O)N(C)[C@@H](c2ccccc2)C(C(=O)OC)=C1C	7.7%	2.3	-4.5%	20.8*	-6.4%[11.5 µM]	13.5%[12.9 µM]
COc1ccc(/C=N/NC(=O)c2ccn[nH]2)cc1Cn1cc([N+](=O)[O-])cn1	1.7%	58.6*	4.8%	23.5*	-5.2%	0.6%
Cc1cc(NC(=O)c2cnn3cccnc23)no1	-0.2%	141.4*	0.8%	53.6*	-1.9%	-9.0%
O=C(c1ccco1)N1N=C(c2ccccc2)CC1c1ccc2nccnc2c1 (stereo not given)	-7.4%	30.6	-17.0%	16.3*	-0.4%	-6.0%
CC(C)CNC(=O)c1cccc(NC(=O)c2ccc3c(c2)C(=O)N(C)C3=O)c1	-3.0%	16.1	1.9%	-0.9	6.6%	6.4%
Cc1ccc(C)c(N2CCN(C(=O)c3cc(S(=O)(=O)N4CCCC4)c[nH]3)CC2)c1	x	x	2.1%	x	x	x
O=C(/C=C/c1ccccc1Br)c1ccc2c(c1)OCO2	-24.0%	112.4*	-12.5%	36.2*	-1.9%	10.3%
Cc1c(NC(=O)C(C)OC(=O)/C=C/c2ccc3c(c2)OCO3)c(=O)n(-c2ccccc2)n1C (stereo not given)	0.1%	88.7*	-16.1%	37.4*	0.4%	2.7%
O=C(CCNc1ccc(F)cc1)c1cc2ccccc2o1	u	9.7	0.0%	2.1	-1.6%	-0.8%
Cc1nc(-c2ccc(NC(=O)c3ccccc3Br)cc2)cs1	-16.7%	57.3*	-9.1%	54.6*	-8.3%	-11.3%
O=C(CNc1ccc2ccccc2c1)N/N=C/c1ccncc1	-15.2%	-7.4	-8.9%	1.7	6.8%	-18.6%
COc1ccccc1OCc1nnc(SCC(=O)NCc2ccco2)n1-c1ccccc1	-4.9%	8.9	2.8%	11.7*	1.0%	-0.6%
Cc1cc(N)n(-c2ccc(C)c(C)c2)n1	-12.5%	62.4*	-7.9%	27.0*	-2.0%	-9.0%
O=C(/C=C/c1ccc(O)cc1)c1ccc(NC2=C(N3CCCCC3)C(=O)c3ccccc3C2=O)cc1	-5.8%	159.6*	-7.0%	59.3*	-18.9%	u
Cc1cccc(OCC(=O)NCC2(N3CCN(C)CC3)CCCCC2)c1C	x	x	4.2%	x	x	x
O=c1[nH]c(=S)n(CCC2=CCCCC2)c(O)c1C=NCc1cccnc1	x	-18.6	x	-8.4	2.8%	4.7%
COc1ccc(CCc2nnc(CCC(=O)N(C)Cc3ccncc3C)o2)cc1	4.9%	70.0*	-0.2%	22.2*	-3.9%	6.3%
COc1ccc(-n2ncc3c(N4CCC(C)CC4)ncnc32)cc1	-13.0%	26.2*	-2.3%	20.1*	0.6%	-11.8%
CC1(C)CC(=O)C(CSC(=O)c2ccccc2)C(=O)C1	-15.0%	x	u	x	x	x
CCOC(=O)CC(=O)CSc1nc2cc(C)ccc2cc1C	-15.2%	25.2	1.0%	5.4	5.3%	9.0%
SMILES	RE007 growth inh	Shiga inhibitor	Tb PYK inh	CHX counter	LmPK inh	Giardia FBPA inh
Cc1ccc(CNc2ccc3cc(S(=O)(=O)N4CCCCC4)ccc3n2)cc1	x	x	0.7%	x	x	x
O=C(NC1CCCCCC1)C1CCC(=O)N(Cc2ccccc2F)C1 (stereo not given)	15.2%	25.8	-1.9%	26.7*	-3.5%	-3.3%
COc1ccc(N(CC(=O)NCc2ccccc2)S(C)(=O)=O)cc1	11.5%	51.6*	8.2%	31.3*	-0.3%	27.3%
CC(C)Cc1nnc(NC(=O)c2cc3c(s2)CCC3)s1	1.5%	54.6*	-3.7%	17.3*	-1.2%	-0.2%
CCOc1cc(C2C(C(N)=O)=C(C)Nc3ncnn32)cc(Br)c1O (stereo not given)	x	x	-3.3%	x	x	x
CC(C)OC(=O)c1c(NC(=O)c2cccs2)sc2c1CCCC2	3.1%	36.4	0.2%	5.0	5.5%	-0.1%
COc1ccccc1NC(=O)COc1ccc(CO)cc1Cl	-23.5%	56.5*	-1.5%	32.2*	6.2%	-2.1%
COc1ccc(-n2nc(C(=O)Nc3cccc(C)n3)c3c4ccccc4n(C)c3c2=O)cc1	x	x	-4.2%	x	x	x
O=C(c1ccccc1)N1CCN(c2ncnc3c2cnn3-c2ccccc2)CC1	-28.7%	16.5	-0.9%	14.0	2.5%	x
O=C(CI)Nc1cccc2cccnc12	x	-13.0	x	-4.8	x	x
COc1ccc(-c2noc(CN3CCCC(OCc4ccccn4)C3)n2)cc1 (stereo not given)	-9.5%	2.7	-10.4%	0.6	3.6%	-11.8%
COc1ccc(NC(=S)N/N=C/c2ccc(F)c(F)c2)cc1	-13.9%	41.1*	-5.3%	20.2*	2.0%	-4.6%
Cc1cccc(/C=C(\C#N)c2nc3ccccc3c(=O)[nH]2)c1	x	x	-1.7%	x	x	x
CC(=O)Cn1nnc(-c2ccc(C(F)(F)F)cc2)n1	-9.3%	60.6*	-15.8%	26.9*	-4.9%	1.7%
OC(CCN1CCCCC1)c1ccc(-c2ccccc2)cc1 (stereo not given)	-4.5%	72.1*	-3.2%	51.7*	0.1%	5.3%
C/C=C/c1ccc(OCCCCN2C(=O)NC(C)(C)C2=O)c(OC)c1	15.8%	24.7	-17.2%	13.7*	-9.8%	2.0%
O=C(Nc1cccc(O)c1)c1cccc(NC(=O)c2cccs2)c1	-19.7%	56.6	0.0%	15.4	2.7%	1.5%
O=C(Nc1ccccc1)Nc1ccccn1	-3.4%	59.8*	-5.1%	32.6*	-9.5%	1.7%
Cc1ccc([N+](=O)[O-])cc1N/C=C1\CCCCC1=O	4.8%	92.9*	0.9%	57.6*	1.3%	17.5%
CCCOP(=O)(c1ccc(N(C)C)cc1)C(O)c1ccc(N(C)C)cc1 (stereo not given)	-0.4%	-2.2	1.4%	-2.2	-0.2%	5.0%
CC(C)(C)CN1CCC(Oc2cccc(C(=O)N3CCNC(=O)C3(C)C)c2)CC1	6.9%	24.2	1.3%	-2.2	4.3%	x
CCOC(=O)N1CCN(C(=O)CSCc2ccccc2Cl)CC1	-0.4%	44.5*	0.4%	26.2	-1.4%	4.2%
Cc1ccc(OC/C(=N\O)C(C)(C)C)c([N+](=O)[O-])c1	-5.9%	75.1*	-5.7%	34.0*	8.6%	-7.7%
COc1ccc(-n2nc(C(=O)Nc3ccc(Cl)cn3)c3c4ccccc4n(C)c3c2=O)cc1Cl	x	x	8.1%	x	x	x
CCOC(=O)c1sc(NC(=O)C2CC2)cc1C	3.0%	38.2*	-5.9%	15.3*	2.6%	-0.3%
O=C(CC1CCCC1)N1CCN(S(=O)(=O)c2cccc(F)c2)CC1	17.8%	x	1.5%	x	x	x

Screening data from PubChem BioAssay.
